Test systems include RPMI-8226 leukemia; OVCAR-8 ovarian; OVCAR-5 ovarian; OVCAR-4 ovarian; SK-OV-3 ovarian; IGROV1 ovarian; OVCAR-3 ovarian; HS 578T breast; NCI/ADR-RES ovarian; T-47D breast; BT-549 breast; MDA-MB-435 melanoma; SW-620 colon; MCF7 breast; HCT-116 colon; HCC-2998 colon; KM12 colon.
Experiment in all cases: NCI-60 one-dose screen, 48 h (100 = growth as untreated, 0 = no growth, -100 = all killed)
Conditions in all cases: 10 µM unless noted

Structures are written as SMILES. Compounds without any hit were thinned out: in the full panel of roughly 83,000, 20% have a hit.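 Single-dose data. Exposure time 48 hours. Values below 10 considered active.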 Unmarked numbers belong to inactive results. Activity calls are given as the source filed them.

Turning to `O=S(=O)(NCCCNc1cc(-c2cn(-c3ccccc3)nc2-c2cccc(O)c2)ccn1)c1ccc(F)cc1`, the growth in the test on RPMI-8226 leukemia was 21.4%; in the test on OVCAR-8 ovarian it was 23.4%; with OVCAR-5 ovarian, 65.5%; with OVCAR-4 ovarian, 35.7%; with SK-OV-3 ovarian, 49%; in the test on IGROV1 ovarian, 40.6%. Also, the growth with OVCAR-3 ovarian was 45.8%; in the test with HS 578T breast, 24.3%; with NCI/ADR-RES ovarian it was 25.9%; in the test with T-47D breast, 14.8%; with BT-549 breast, 40.6%; in the test on MDA-MB-435 melanoma it was 38.9%. The growth with SW-620 colon is 30.1%; in the test with MCF7 breast it was 27.2%; in the test with HCT-116 colon, 23%; in the test on HCC-2998 colon it was -34.8% (active); in the test on KM12 colon, 24.2%.

For `C[C@@H](C(=O)O)c1ccc2c3cc(Cl)ccc3n(Cc3cc(=O)oc4ccc(Cl)cc34)c2c1`, the growth was 109% in the test with RPMI-8226 leukemia; 105% with OVCAR-8 ovarian; 97.3% in the test on OVCAR-5 ovarian; 98.9% in the test on OVCAR-4 ovarian; 96.9% with SK-OV-3 ovarian; 74.2% in the test with IGROV1 ovarian. Moreover, the growth with OVCAR-3 ovarian was 98.7%; in the test on HS 578T breast, 101%; in the test with NCI/ADR-RES ovarian, 98.3%; in the test on T-47D breast, 86.8%; with BT-549 breast, 86.7%; with MDA-MB-435 melanoma it was 104%. Also, the growth in the test with SW-620 colon is 107%; in the test on MCF7 breast, 90.7%; in the test with HCT-116 colon, 87.8%; with HCC-2998 colon it was 101%; with KM12 colon it was 99%.

On to `CCCCC/C(=C\c1ccccc1)C1OC(C)C(C)O1` (stereo not given), for which the growth was 96.3% in the test on OVCAR-8 ovarian; 93.7% with OVCAR-5 ovarian; 108% in the test on OVCAR-4 ovarian; 96.7% with SK-OV-3 ovarian; 112% in the test with IGROV1 ovarian; 101% with OVCAR-3 ovarian. The growth is 110% in the test on HS 578T breast; 100% in the test with NCI/ADR-RES ovarian; 94.4% in the test on T-47D breast; 95.7% in the test with BT-549 breast; 105% in the test on MDA-MB-435 melanoma; 103% in the test on SW-620 colon. The growth is 102% with MCF7 breast, 81.7% in the test with HCT-116 colon, 102% with HCC-2998 colon and 98.8% in the test with KM12 colon.

For the compound `Cn1cc(-c2nc(-c3c[nH]c4ncccc34)cs2)c2cc(Br)ccc21`, the growth in the test with RPMI-8226 leukemia is 72.6%; with OVCAR-8 ovarian, 104%; with OVCAR-5 ovarian it was 82.9%; in the test with SK-OV-3 ovarian, 91.9%; in the test with IGROV1 ovarian it was 76%; in the test on OVCAR-3 ovarian it was 118%. In addition, the growth is 98% in the test on HS 578T breast; 75% in the test on NCI/ADR-RES ovarian; 84% in the test on T-47D breast; 99.8% with BT-549 breast; 79.8% with MDA-MB-435 melanoma; 95.8% with SW-620 colon. The growth with MCF7 breast is 35.3%; in the test on HCT-116 colon, 64.4%; with HCC-2998 colon, 99.8%; in the test with KM12 colon it was 62.5%.

With `Cn1cc(-c2nc(-c3c[nH]c4ncccc34)cs2)c2cc(Cl)ccc21`, the growth is 34.2% in the test on RPMI-8226 leukemia; 63.2% with OVCAR-8 ovarian; 60.3% in the test on OVCAR-5 ovarian; 71.7% in the test with SK-OV-3 ovarian; 46.3% with IGROV1 ovarian; 69.9% with OVCAR-3 ovarian. In addition, the growth with HS 578T breast is 61.6%; in the test with NCI/ADR-RES ovarian, 44.7%; in the test with T-47D breast, 38.9%; with BT-549 breast, 70.6%; in the test on MDA-MB-435 melanoma it was 51.9%; in the test with MCF7 breast it was 17%. For the same compound, the growth in the test with HCT-116 colon is 32.2%; with HCC-2998 colon, 80.6%; in the test on KM12 colon it was 9.88% (active).

Consider `COc1ccc2c(c1)c(-c1nc(-c3c[nH]c4ncccc34)cs1)cn2C`, for which the growth in the test with RPMI-8226 leukemia was 44.3%; in the test on OVCAR-8 ovarian it was 80.8%; in the test on OVCAR-5 ovarian, 55%; with SK-OV-3 ovarian, 63.9%; with IGROV1 ovarian it was 59.8%; in the test with OVCAR-3 ovarian, 103%. The growth in the test on HS 578T breast was 77.2%; with T-47D breast it was 41.4%; in the test with BT-549 breast it was 72.8%; with MDA-MB-435 melanoma, 69.6%; in the test on SW-620 colon it was 83.3%; with MCF7 breast, 14.9%. In addition, the growth in the test on HCT-116 colon was 56.7%; in the test with HCC-2998 colon, 83.1%; in the test on KM12 colon it was 24%.

Regarding `N#CC1=C(N)Oc2c(sc3c(F)cccc23)C1c1ccc(Cl)cc1` (stereo not given), the growth in the test with RPMI-8226 leukemia is 10.6%; in the test with OVCAR-8 ovarian, 42.8%; in the test on OVCAR-5 ovarian, 82.1%; with OVCAR-4 ovarian it was 62.8%; in the test on SK-OV-3 ovarian it was 31%; in the test with IGROV1 ovarian, 33.3%. Besides, the growth in the test with OVCAR-3 ovarian is 6.16% (active); in the test with HS 578T breast it was 40.6%; in the test on NCI/ADR-RES ovarian, 14.4%; in the test with T-47D breast it was 33.2%; in the test on MDA-MB-435 melanoma, -32% (active); with SW-620 colon it was 26.9%. For the same compound, the growth with MCF7 breast is 14.8%; with HCT-116 colon it was 14.4%; in the test on HCC-2998 colon, 87.7%; in the test with KM12 colon, 33.9%.

With `C#CCn1c2c(c3ccccc31)C[C@]1(C)[C@H]3CC[C@@H]4[C@@H]5C(=CCC[C@H]5C(=C)C)CC[C@@]4(C)[C@]3(C)CC[C@H]1C2(C)C`, the growth is 106% in the test on RPMI-8226 leukemia; 105% in the test with OVCAR-8 ovarian; 101% with OVCAR-5 ovarian; 100% in the test with OVCAR-4 ovarian; 108% with SK-OV-3 ovarian; 98.4% with IGROV1 ovarian. In addition, the growth in the test with OVCAR-3 ovarian was 108%; in the test on HS 578T breast, 93.8%; in the test on NCI/ADR-RES ovarian it was 106%; with T-47D breast it was 106%; in the test with BT-549 breast, 100%; with MDA-MB-435 melanoma, 102%. The growth is 98.2% in the test with SW-620 colon; 95.7% in the test with MCF7 breast; 101% with HCT-116 colon; 102% with HCC-2998 colon; 102% in the test with KM12 colon.

For `COC(=O)[C@]12CC[C@@H](C)[C@H](C)[C@@H]1C1=CC[C@@H]3[C@@]4(C)C(c5ncon5)=C[C@@](C)(CO)C4=CC[C@@]3(C)[C@]1(C)CC2`, the growth was -32.4% (active) in the test on RPMI-8226 leukemia; -6.22% (active) in the test with OVCAR-8 ovarian; -56.2% (active) in the test with OVCAR-5 ovarian; 5.83% (active) in the test with OVCAR-4 ovarian; 68.9% with SK-OV-3 ovarian; -10.8% (active) with IGROV1 ovarian. Further, the growth in the test on OVCAR-3 ovarian was -86.8% (active); in the test with HS 578T breast, 12.5%; in the test on NCI/ADR-RES ovarian, 6.21% (active); in the test on T-47D breast, -0.698% (active); in the test with BT-549 breast, 8.08% (active); in the test with MDA-MB-435 melanoma, -24% (active). Besides, the growth is -34.7% (active) in the test with SW-620 colon, -63% (active) in the test with MCF7 breast, -83.1% (active) in the test with HCT-116 colon and -47.6% (active) in the test on KM12 colon.

The record behind these values is PubChem BioAssay (NCI).
